# Laboratory results from PubChem BioAssay AID624483 (NMMLSC, 2012).
# Among all 360,000 compounds or so, about 11,000 (3.1%) were called active. About 2% were inconclusive and are not listed. Rule as the data show it: active = fluorescence intensity above about 16000; inconclusive = no clear call, values can overlap the other calls; inactive = below that. The full list was thinned out, with actives kept by preference.
# Test: compound fluorescence in toxin protease inhibitor counterscreen, primary screen, artefact control for toxin protease inhibitor project, biochemical, multiplex microsphere, HTS (AID 624483)
# Conditions: compound autofluorescence counterscreen, microsphere flow cytometry; active compounds read high
row,Structure (SMILES),fluorescence intensity
1,CC(C)C1CC2=C(C(=O)OC(C)(C)O2)C(c2ccc(F)cc2)O1 (configuration not stated),5880 (inactive)
2,COC(=O)c1ccc(S(=O)(=O)N(CCO)Cc2ccccc2)n1C,5690 (inactive)
3,C=CCn1c(COc2ccccc2F)nnc1SCC(=O)N1CC(=O)Nc2ccccc21,19900 (active)
4,C/C(=N\NS(=O)(=O)c1ccccc1)c1c(O)cc(C)oc1=O,5910 (inactive)
5,O=C(O)CN(Cc1ccco1)S(=O)(=O)c1ccccc1,3010 (inactive)
6,CC(C)(C)c1nnc(N/N=C/c2ccc(O)cc2)n(N)c1=O,9530 (inactive)
7,COCCNc1nc(NCc2ccc(NC(C)=O)cc2)c2sccc2n1,3410 (inactive)
8,CCNC(=O)C1(C)CCCN1C(=O)c1ccc(N(C)C)cc1 (configuration not stated),4040 (inactive)
9,CC(=O)Nc1ccc(SCC(=O)NC(=O)c2ccc(Cl)cc2)cc1,3220 (inactive)
10,CC1=C(C(=O)N(C(C)C)C(C)C)CC(CC(=O)NCC2CCCCC2)C(=O)N1Cc1ccccc1 (configuration not stated),5490 (inactive)
11,COCCCNC(=O)c1cccc2c(-c3ccc(O)c(OC)c3)coc12,3660 (inactive)
12,Cc1cc(C)cc(NS(=O)(=O)Cc2ccccc2)c1,3320 (inactive)
13,Cc1ccc2oc(C(=O)N3CCN(C)C[C@@H]3C(C)C)c(C)c2c1,3260 (inactive)
14,CCOC(=O)c1cnc(-n2nc(C)cc2C)nc1-n1nc(C)cc1C,16800 (active)
15,Cc1ccc2c(c1)N(CC(=O)N1CCCc3ccccc31)C(=O)C(C)O2 (configuration not stated),22200 (active)
16,CC(Oc1ccc(Cl)cc1)C(=O)OCC(=O)Nc1ncc(Cl)cc1Cl (configuration not stated),2090 (inactive)
17,CCOCCn1c(C(C)C)nc2ccccc21,3860 (inactive)
18,CC(=O)c1cccc(NC(=O)[C@@H](NC(N)=O)C(C)C)c1,3400 (inactive)
19,CC1(C(=O)Nc2cccc(Oc3ccccc3)c2)CCN1Cc1ccccc1Cl (configuration not stated),2960 (inactive)
20,CCn1c(CNc2ccc(OC)cc2)nnc1SCC(=O)c1ccc(OC)cc1,3090 (inactive)
21,COc1ccc(S(=O)(=O)Nc2cccnc2)c(Cl)c1Cl,3840 (inactive)
22,Cc1ccccc1C(OCCN(C)C)C1CCCCC1 (configuration not stated),2370 (inactive)

row,Structure (SMILES),fluorescence intensity
1,CC1(C(=O)Nc2cccnc2)Cc2c(-c3ccccc3)ccnc2O1 (configuration not stated),2820 (inactive)
2,Cc1cc(C)c2cc(CN(Cc3cccs3)Cc3nnnn3CC3CCCO3)c(=O)[nH]c2c1 (configuration not stated),11000 (inactive)
3,COc1ccc(OCCCC(=O)OC(C)C(=O)Nc2ccccc2[N+](=O)[O-])cc1 (configuration not stated),3940 (inactive)
4,O=C(CCc1ccc(S(=O)(=O)N2CCOCC2)cc1)NN=C1CCCCCCC1,2120 (inactive)
5,CCOC(=O)C1=C(CN2CCc3ccccc32)NC(=O)NC1c1cccc([N+](=O)[O-])c1 (configuration not stated),15000 (inactive)
6,CCOC(=O)c1cc2c(ccn2C)n1CC(=O)N1CCC(C)CC1,4040 (inactive)
7,Cc1csc(=O)n1CCC(=O)OCC(=O)NNC(=O)c1ccc(Br)cc1,3030 (inactive)
8,COc1ccc(OC)c(C(=O)c2ccc(C(=O)O)cc2)c1,16800 (active)
9,CN(C)CCCn1c(SCc2ccc(Cl)cc2)nnc1-c1ccncc1,3820 (inactive)
10,Cc1ccc2nc(-c3ccc(SCC(=O)Nc4cc(C)on4)nc3)[nH]c2c1,2760 (inactive)
11,COc1ccc(NC(=O)C2(C)Cc3c(-c4ccc(C(N)=O)cc4)ccnc3O2)cc1 (configuration not stated),3540 (inactive)
12,COCCCn1c(SCC(=O)Nc2ccccc2)nnc1-c1ccncc1,3490 (inactive)
13,N#CCCN(C(=O)Nc1ccc(Cl)c(Cl)c1)C1CCCCC1,2920 (inactive)
14,Cc1ccc(-c2noc(CN3CCN(Cc4ccccc4)CC3)n2)cc1,23500 (active)
15,OC[C@@H]1CN(Cc2ccc3c(c2)OCO3)C[C@H](n2cnc3c(NCc4ccco4)ncnc32)O1,3680 (inactive)
16,CC(=O)NN=C(C)c1ccc(NC(=O)C2CC2)cc1,3420 (inactive)
17,C=CCn1c(COc2ccccc2C)nnc1SCC(=O)O,2820 (inactive)
18,CN(C)c1ccnc(Oc2ccc(F)cc2)c1C#N,8110 (inactive)
19,CC(C)(C)NC(=O)COc1ccc(CNc2ccc3[nH]c(=O)[nH]c3c2)cc1,22600 (active)
20,O=c1c2ccccc2oc2nc3n(c(=O)c12)CCCS3,10300 (inactive)
21,CCOc1ccc(-c2n[nH]c(=S)n2/N=C/c2cc3c(cc2[N+](=O)[O-])OCO3)cc1,7340 (inactive)
22,Cn1c(CN2CCOCC2)nc2cc(NC(=O)c3ccc(Cl)cc3)ccc21,4450 (inactive)

row,Structure (SMILES),fluorescence intensity
1,CCOC(=O)C1=C(CC)OC(N)=C(C#N)C1c1ccc(F)cc1F (configuration not stated),2060 (inactive)
2,CS(=O)(=O)N(CC(=O)N1CCN(c2cccc(Cl)c2)CC1)c1ccccc1,9910 (inactive)
3,NC(=O)Cn1c(=O)oc2ccccc21,19700 (active)
4,Cc1ccccc1CN1CCN(C(=O)c2cccc(F)c2)CC1,2980 (inactive)
5,CC1(C(=O)NS(=O)(=O)C2CC2)CCCN(C(=O)CSc2ccccc2)C1 (configuration not stated),3670 (inactive)
6,Cc1ccc(S(=O)(=O)c2ccc(Cl)cc2)cc1S(=O)(=O)NC(C(=O)O)C(C)C (configuration not stated),1970 (inactive)
7,COc1ccc(S(=O)(=O)NC(C)C(=O)N2CCCCCC2)cc1 (configuration not stated),3500 (inactive)
8,CCCc1nc2c([nH]1)C(c1cccnc1)C(C#N)=C(N)O2 (configuration not stated),7630 (inactive)
9,CCOC(=O)c1cc(C)nc(S(C)(=O)=O)c1C#N,6150 (inactive)
10,CCOC(=O)c1cccc(NC(=O)CCn2nnc3ccccc32)c1,4180 (inactive)
11,Cc1ccc(F)cc1NC(=O)c1cccc(N(C)C)c1,23300 (active)
12,CS(=O)(=O)c1ccc2c(c1)SC1=NC(=O)/C(=C/c3ccco3)C(=N)N12,20000 (active)
13,CN(Cc1ccccc1)C(=O)COc1ccccc1,2850 (inactive)
14,Cc1ccn2c(=O)nc(SCC(=O)NCc3ccc(F)cc3)nc2c1,16300 (active)
15,COc1cccc(N2CCN(C(=O)Nc3ccc4c(c3)NC(=O)CO4)CC2)c1,19600 (active)
16,COc1cc(Cl)cc(C2NC(=O)NC(C)=C2C(=O)NCc2ccccc2)c1O (configuration not stated),6250 (inactive)
17,CC1OC2C(OC1C)N(S(C)(=O)=O)CCN2S(C)(=O)=O (configuration not stated),15900 (inactive)
18,CC1(C)C2CCC1(CS(=O)(=O)NCCc1c[nH]c3ccccc13)C(=O)C2 (configuration not stated),3440 (inactive)
19,CCCCCn1nnnc1C1c2ccccc2C(=O)N1Cc1ccco1 (configuration not stated),6010 (inactive)
20,O=C(NCCN1CCOCC1)c1ccccc1N1C(=O)[C@@H]2Cc3c([nH]c4ccccc34)C(c3cccc(Cl)c3)N2C1=O (some centres not stated),5120 (inactive)
21,CCOC(=O)C1=C(COC(=O)[C@H](C)NS(=O)(=O)c2ccccc2F)NC(=O)NC1C (some centres not stated),3650 (inactive)
22,Cc1ccc2c(C)c(C(=O)N(C)Cc3ccncn3)oc2c1C,5730 (inactive)

row,Structure (SMILES),fluorescence intensity
1,COCCOC(=O)C1=C(C)Nc2nc(C)nn2C1c1ccccc1 (configuration not stated),17100 (active)
2,O=C(Nc1ccc(F)cc1)Nc1nnc([C@H]2C[C@H](O)[C@@H](CO)O2)s1,2870 (inactive)
3,O=C(/C=C/c1ccc(Cl)cc1)N1CCN(c2ccccc2[N+](=O)[O-])CC1,2480 (inactive)
4,CCOC(=O)C1CCN(Cc2ccc(-c3ccccc3)cc2)CC1,3660 (inactive)
5,COCCNC(=O)c1ccc(S(=O)(=O)c2ccc(Cl)cc2)c(NC(C)=O)c1,3030 (inactive)
6,COc1cc(Cn2c3ccc(NC(=O)CC(C)c4ccccc4)cc3c(=O)n2C)ccc1F (configuration not stated),3950 (inactive)
7,c1ccc2c(CNn3cnnc3)cccc2c1,2660 (inactive)
8,COCc1cccc(-c2csc(C(O)c3ccc(F)cc3)n2)c1 (configuration not stated),3440 (inactive)
9,CO/N=C/c1ccc(N2CCN(C(=O)c3cccc(Cl)c3)CC2)c([N+](=O)[O-])c1,22700 (active)
10,CC(=O)NC(c1cccs1)c1cc(Br)c2cccnc2c1O (configuration not stated),3590 (inactive)
11,CC(C)CC(NC(=O)C1CCCN1C(=O)[C@@H](C)NC(=O)OCc1ccccc1)C(=O)NCC(N)=O (some centres not stated),3990 (inactive)
12,COc1ccc(NC(=O)CCC(=O)Nc2nnc(C3CCCCC3)s2)cc1,5270 (inactive)
13,CC1(C(=O)NCc2ccc3c(c2)OCO3)CCN1C(=O)Cc1cccs1 (configuration not stated),3670 (inactive)
14,CCc1ccccc1NC(=O)CSc1nnc(CCNC(=O)OC(C)(C)C)o1,6490 (inactive)
15,CCc1nc2ccc(C(=O)N3CCN(S(=O)(=O)CC)CC3)cn2c1N(C=O)CCC(C)C,3570 (inactive)
16,CC1(C(=O)NS(=O)(=O)c2cccc(OC(F)F)c2)CCN1C(=O)COc1ccc(Cl)cc1 (configuration not stated),2870 (inactive)
17,CN1C(=O)[C@H]2[C@@H](/C=C/c3ccccc3)N3C(=O)CN(Cc4ccc(-c5ccccc5)cc4)C(=O)[C@@]3(C)[C@H]2C1=O,3800 (inactive)
18,O=[N+]([O-])c1ccccc1/C=N/n1c(COc2ccccc2)n[nH]c1=S,22400 (active)
19,COc1ccc(S(=O)(=O)N2CCCC(C(=O)Nc3ccc(NC(=O)c4ccccn4)cc3)C2)cc1 (configuration not stated),22100 (active)
20,CCC(=O)N1CCCC1(C)C(=O)Nc1ccc2c(c1)CCN2C(C)=O (configuration not stated),4080 (inactive)
21,O=C(c1cccs1)N1CCCC(c2nc(-c3ccc(F)cc3)no2)C1 (configuration not stated),11100 (inactive)
